# Hit rate of the full screen: of about 16,000 compounds, about 2,600 (16%) were called active. About 20% were inconclusive and are not listed. Calls come from the whole dose curve; as a rule, active = well fitted curve in the direction sought with a large enough effect; inconclusive = small, poorly fitted or top-dose-only effect, or effect the other way; inactive = no such curve, though single readings can be large or run the other way. These entries were drawn from the full list.
# Target: Cytochrome P450 2D6 (Homo sapiens) (UniProt P10635)
# Experiment: Cytochrome panel assay with activity outcomes
# Settings: recombinant CYP, pro-luciferin dealkylation, luminescence, p450-cyp2d6; series mostly up to 57.1 µM
# % is set by controls: 0 for no effect and ±100 for the full control effect.
# Cytochrome P450 2D6 (Homo sapiens), sequence (P10635 whole entry, looked up): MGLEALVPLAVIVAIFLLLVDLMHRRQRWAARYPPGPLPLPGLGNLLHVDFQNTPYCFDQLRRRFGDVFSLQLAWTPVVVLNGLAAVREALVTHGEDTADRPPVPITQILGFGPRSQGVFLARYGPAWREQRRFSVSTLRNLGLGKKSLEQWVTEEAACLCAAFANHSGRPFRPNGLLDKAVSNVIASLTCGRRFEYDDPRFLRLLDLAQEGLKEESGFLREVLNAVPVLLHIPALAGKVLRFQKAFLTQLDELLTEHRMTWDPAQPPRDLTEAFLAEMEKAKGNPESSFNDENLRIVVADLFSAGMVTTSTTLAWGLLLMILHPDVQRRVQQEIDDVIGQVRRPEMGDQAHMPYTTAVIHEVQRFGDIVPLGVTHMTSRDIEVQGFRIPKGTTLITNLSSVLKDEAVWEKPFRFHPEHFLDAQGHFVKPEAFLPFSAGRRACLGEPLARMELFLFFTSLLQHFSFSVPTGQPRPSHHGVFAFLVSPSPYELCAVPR
Structure (SMILES),AC50,"activity, negative = inhibition"
CC(C)NC[C@H](O)c1cc(O)cc(O)c1,inactive,–
CO[C@@H]1COC(=O)CC=C[C@@H](C)[C@@H]2C=C[C@H](O)[C@@H](COC(=O)C/C=C\[C@H]1C)O2,–,13% [at 11.4 µM] (inactive)
O=C(Nc1ccc(Cl)cc1Cl)c1cccc(N2C(=O)C=CC2=O)c1,inactive,–
N=C(N)CCNC(=O)[C@@H]1CCC(N)=N1,–,2.49% [at 11.4 µM] (inactive)
CCOC(=O)C1=C(COc2ccc(F)cc2Cl)NC(=O)NC1c1cc(C)ccc1C (centres undefined),inactive,–
CN1CCN(c2ncc3nc(-c4ccc(F)cc4)c(=O)n(C4CC4)c3n2)CC1,inactive,–
Cc1[nH]nc(-c2ccc(OCc3cnn(-c4ccccc4)c3)cc2O)c1Oc1ccccc1F,11.2 µM (active),–
Cc1ccccc1-c1ccc2ncnc(N3CCN(C)CC3)c2c1,inactive,–
Clc1ccc2c(c1)C=Nc1c(NCc3ccccc3)ncnc1O2,inactive,–
O=c1c(-c2ccccc2)nc2cnc(Oc3cccc(Cl)c3)nc2n1C1CC1,inactive,–
Cc1cccc(-c2nc(CN3CCCC(C(=O)NC4CCCCC4)C3)c(C)o2)c1 (centres undefined),4.47 µM (active),–
Cc1ccc(CNC(=O)C2CC(c3ccccc3[N+](=O)[O-])=NO2)o1 (centres undefined),inactive,–
O=C(Cc1ccc(S(=O)(=O)N2CCOCC2)s1)Nc1nc2c(s1)CCCC2,inactive,–
CCC1CC2CC(NC(C)=O)C1C2 (centres undefined),inactive,–
Cc1ccc(OCC(=O)NNC(=O)c2cc3ccccc3o2)cc1C,inactive,–
O=C(c1ccc(-c2nnc(Nc3ccccc3)c3ccccc23)cc1)N1C[C@H]2C[C@H](C1)c1cccc(=O)n1C2,inactive,–
FC(F)(F)c1cccc(N2CCN(CC3CC4C=CC3C4)CC2)c1 (centres undefined),2.51 µM (active),–
Fc1ccc(Nc2ncncc2-c2ccoc2)cc1,inactive,–
O=[N+]([O-])c1ccc(C2CCCC/C2=N\OCc2cccc(F)c2)c([N+](=O)[O-])c1 (centres undefined),inactive,–
Cc1cccc(N(C)S(=O)(=O)c2ccc3[nH]c(=O)c(=O)[nH]c3c2)c1,inactive,–
O=C(c1cccc(F)c1)N1CCC2(CCN(Cc3ccccc3)CC2)CC1,7.94 µM (active),–
COc1ccc(OC[C@@H](CO)OC)cc1,–,-7.62% [at 11.4 µM] (inactive)
CCOc1cc(C)ccc1OCc1nnc(SCC(=O)c2cccc([N+](=O)[O-])c2)n1C,inactive,–
Cn1c(-c2ccc(CN3CCCCC3)o2)nc2ccccc21,inactive,–
CCCN1CCC(=NNC(=O)c2ccc(Br)o2)CC1,7.08 µM (active),–

Structure (SMILES),AC50,"activity, negative = inhibition"
Cc1cc(=O)[nH]c(SCC(=O)Nc2nc3c(s2)CCCC3)n1,inactive,–
CS(=O)(=O)Nc1c(O)ccc2c1CCC[C@H]2C1=NCCN1,inactive,–
Cc1cc2cc(C)c3nnc(SCC(=O)NCc4ccc5c(c4)OCO5)n3c2cc1C,17.8 µM (active),–
CCc1ccccc1NC(=O)c1nnn(CC(=O)Nc2ccccc2C)c1N,inactive,–
COCCn1c(=O)c(-c2cn(C)c3ccccc23)nc2cnc(Oc3cccc(Cl)c3)nc21,inactive,–
O=C(O)C[C@H](S)C(=O)O,–,-2.12% [at 11.4 µM] (inactive)
Cc1noc(C)c1-c1cc(NC2CCNCC2)ncn1,inactive,–
O=C(c1cccc(F)c1)N1CCC[C@@]2(CCN(c3ccncc3)C2)C1,inactive,–
CCS(=O)(=O)N1CCN(c2c(Cl)cccc2[N+](=O)[O-])CC1,inactive,–
CNNCc1ccc(C(=O)NC(C)C)cc1,–,-6.86% [at 25.6 µM] (inactive)
Cc1[nH]c2c(C)ccc(C)c2c1CC(=O)O,–,-12.2% [at 11.4 µM] (inactive)
CCN(CCCNC(=O)CC(C(=O)N1CCc2ccccc21)n1ccnc1)c1ccccc1 (centres undefined),3.98 µM (active),–
O=c1cc(CN2CCN(c3ccc(F)cc3)CC2)c2cc3c(cc2o1)CCCC3,inactive,–
COc1ccccc1CNc1ccnc(-c2cccc(C#N)c2)n1,25.1 µM (active),–
C[C@H](C(=O)c1ccccc1)[C@@H](c1ccccc1)N1CCOCC1,–,-5.64% [at 11.4 µM] (inactive)
CC(C)NC(=O)N1CCCC2(CCN(C(=O)c3cc(C(F)(F)F)cc(C(F)(F)F)c3)CC2)C1,inactive,–
NS(=O)(=O)c1ccc(N=C2C(=O)Nc3ccccc32)cc1,–,2.35% [at 11.4 µM] (inactive)
FC(F)(F)c1cccc(-c2nc3nc(Cl)c(Cl)nc3[nH]2)c1,–,-1.57% [at 11.4 µM] (inactive)
O=C(COc1ccc(Cl)cc1)Nc1ccc(N2CCN(C(=O)c3ccco3)CC2)cc1,inactive,–
O=C(N/N=C/c1ccc(Cl)cc1Cl)Nc1ccccc1,inactive,–
OC(CCCN1CCCCC1)(c1ccccc1)c1ccccc1,0.126 µM (active),–
Cc1ccccc1-c1cc(NCCN2CCOCC2)ncn1,inactive,–
COc1ccc2c(c1)CCCC21NC(=O)N(CC(N)=O)C1=O (centres undefined),inactive,–
CCOC(=O)c1cc2c(C(F)(F)F)cc(-c3ccccc3)nc2o1,inactive,–
Cc1oc(-c2ccccc2Cl)nc1CSCC(=O)NC1CC1,inactive,–

Structure (SMILES),AC50,"activity, negative = inhibition"
CC1CC(OCC(O)CN2CCN(Cc3ccccc3)CC2)CC(C)(C)C1 (centres undefined),inactive,–
O=C(c1cnc(N2CCN(c3ncccn3)CC2)c2ccccc12)N1CCN(c2ccccn2)CC1,11.2 µM (active),–
CC(C)=CCc1c(C)nc2ccccc2c1C(=O)O,inactive,–
C=CCSc1ncccc1C(=O)NCc1ccc(C)cc1,inactive,–
COc1ccccc1-c1nnc(SCc2nc3ccccc3s2)n1C,inactive,–
CN(Cc1ccco1)c1nc(-c2ccoc2)nc2ccccc12,15.8 µM (active),–
CCCCN1C(=O)C(NC(=O)CC(C)C)(C(F)(F)F)C2=C1CC(C)(C)CC2=O (centres undefined),inactive,–
O=C(O)c1ccc(NCc2nc3cc4ccccc4cc3[nH]2)cc1,–,3.49% [at 11.4 µM] (inactive)
CC[C@H](NC(C)C)[C@H](O)c1ccc(O)c(O)c1,10 µM (active),–
Cc1c(C(=O)Nc2ccc(OCc3ccccc3)cc2)cccc1[N+](=O)[O-],inactive,–
O=C(Oc1ccc2c(c1)CN(Cc1ccccc1)CO2)c1ccccc1,0.501 µM (active),–
Cc1[nH]c(=O)c(C(=O)/C=C/c2ccccc2F)c2c1CCCC2,inactive,–
CCN(CC)S(=O)(=O)c1ccc(NC(=O)COC(=O)c2ccc(Br)o2)cc1,3.16 µM (active),–
Cc1oc(C(C)(C)C)cc1C(=O)Nc1cccc(/C=C/C(=O)O)c1,inactive,–
C[C@@H](C[N+](C)(C)C)OC(N)=O,inactive,–
CSc1nc2nc3c(c(=O)n2[nH]1)CN(Cc1ccccc1)CC3,inactive,–
Cc1cc(C)c(NC(=O)CS(=O)CC(=O)NCCCc2ccccc2)c(C)c1 (centres undefined),inactive,–
CC(=O)Nc1ccc(C#Cc2ccc(NC(C)=O)cc2)cc1,inactive,–
CC1(C)OC(=O)N(Cc2ccco2)C1(C)O (centres undefined),inactive,–
O=C(/C=C/c1ccc(Br)cc1)NC1CCCCCC1,inactive,–
Cc1cccc(-n2c(Cn3nc(C)c([N+](=O)[O-])c3C)n[nH]c2=S)c1,inactive,–
CCC(C)NC(=O)c1c(C)cc(=O)oc1C (centres undefined),inactive,–
Cc1cc(C)n(CC(O)COc2ccccc2)n1 (centres undefined),inactive,–
Cc1cc(C)n2nc(SCC(=O)N/N=C/c3ccccc3F)nc2n1,inactive,–
N/N=C1/CC(=O)NC(=O)N1,–,-6.83% [at 11.4 µM] (inactive)

Structure (SMILES),AC50,"activity, negative = inhibition"
COc1ccc(NC(=O)c2cc(-c3cccnc3)nc3ccc(C)cc23)cc1OC,inactive,–
CO[C@@H]1COC(=O)[C@H]2CCCN2C(=O)[C@@H](C)COC(=O)C/C=C\[C@H]1C,–,-1.92% [at 11.4 µM] (inactive)
COc1cc2c(C(=O)NCc3ccc(C)o3)cn(CC(C)C)c(=O)c2cc1OC,inactive,–
COc1cccc(-c2cc(N(C)Cc3ccco3)ncn2)c1,15.8 µM (active),–
c1cncc(-c2nc(NCc3cccs3)c3ccccc3n2)c1,6.31 µM (active),–
O=C(CCN1C(=O)C2C3C=CC(C3)C2C1=O)N1CCN(c2cccc(Cl)c2)CC1 (centres undefined),inactive,–
COCC(=O)N1CCC2(CC1)CCN(c1cccc(-c3ccccc3)c1)CC2,inactive,–
CCOc1ccc(CCNC(=O)CCCN2C(=O)c3ccccc3C2=O)cc1OCC,inactive,–
Cc1ccccc1-n1ncc2c(SCC(=O)N3c4ccccc4CC3C)ncnc21 (centres undefined),inactive,–
CN1c2ccccc2C(C)(C)C12C=Nc1c(cc(N3CCOCC3)c3ccccc13)O2 (centres undefined),inactive,–
Cc1cccc(/C(N)=N/OC(=O)CCCN2C(=O)c3ccccc3C2=O)c1,inactive,–
O=C(O)c1nn(-c2ccccc2)ccc1=O,inactive,–
CCOC(=O)CCCN,–,5.1% [at 11.4 µM] (inactive)
c1ccn(-c2ccc(N3CCOCC3)cc2)c1,inactive,–
C[C@@H](CN1CCC(Cc2ccccc2)CC1)[C@@H](O)c1ccc(O)cc1,inactive,–
CNC(=O)c1nnn(Cc2ccccc2)c1NC(=O)C(F)(F)F,inactive,–
Cc1ccc(CNC(=O)C2CC(c3ccccc3[N+](=O)[O-])=NO2)cc1 (centres undefined),inactive,–
CC[C@H]1C2=C3C(CC[C@H]4C(OC)OC[C@](C)([C@@H]34)N(C(=O)OC(C)(C)C)C2)C(CO)C1CO (some centres undefined),inactive,–
COc1ccccc1C(=O)Nc1cc2c(ccc3ccccc32)oc1=O,inactive,–
O=C(N/N=C/c1ccc(Cl)cc1)Nc1ccccc1,inactive,–
c1ncc(-c2ccc3c(c2)OCO3)c(NCCc2cnc[nH]2)n1,2.51 µM (active),–
O=C(Nc1ccc(Cl)cc1C(F)(F)F)c1ccc(Cl)cc1,0.282 µM (active),–
CCOC(=O)CN(C(=O)CCC(=O)Nc1cc(C)on1)C(C(=O)NC1CCCC1)c1cccnc1 (centres undefined),inactive,–
O=S(=O)(O)C1CCNCC1,inactive,–

# Reference: PubChem BioAssay AID1851 (National Center for Advancing Translational Sciences (NCATS), 2009)
